Counter-ions that a name gives are not always drawn.
system: Saccharomyces cerevisiae BY4741 SeMeCo community; experiment: z-score of subpopulation abundance vs DMSO median, subpopulation auxotrophic for U; higher = larger share of this subpopulation than in DMSO controls; conditions: 10 µM; 24 h; SM minimal medium; subpopulation (auxotrophy): U
Experimental: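 Fluorescent four-plasmid SeMeCo (self-establishing metabolically cooperating S. cerevisiae BY4741 community; plasmids pH-mRuby2, pL-mWasabi, pU-eCFP, pM-TagRFP657) was grown 24 h in minimal SM medium with each Selleck FDA-approved drug at 10 µM in 384-well plates. Cells were fixed and imaged by high-content confocal microscopy. For each auxotrophic subpopulation (and the prototroph), a z-score gives the deviation from the DMSO vehicle-control population median.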

| Compound | z-score of subpopulation abundance |
| --- | --- |
| CC1(C)SC2C(N)C(=O)N2C1C(=O)O (stereo not given) [6-Aminopenicillanic acid] | 0.1 |
| CC[C@H]1CN2CC[C@]3(C(=O)Nc4ccccc43)[C@@H]2C[C@@H]1/C(=C\OC)C(=O)OC [Rhynchophylline] | 0.63 |
| CN[C@@H]1[C@@H](O)[C@@H](O[C@@H]2[C@@H](O)[C@H](O[C@H]3O[C@H](CN)CC[C@H]3N)[C@@H](N)C[C@H]2N)OC[C@]1(C)O.CN[C@@H]1[C@@H](O)[C@@H](O[C@@H]2[C@@H](O)[C@H](O[C@H]3O[C@H]([C@@H](C)N)CC[C@H]3N)[C@@H](N)C[C@H]2N)OC[C@]1(C)O.CN[C@@H]1[C@@H](O)[C@@H](O[C@@H]2[C@@H](O)[C@H](O[C@H]3O[C@H]([C@@H](C)NC)CC[C@H]3N)[C@@H](N)C[C@H]2N)OC[C@]1(C)O [Gentamicin Sulfate] | 0.09 |
| C=CN1CCCC1=O.II [Povidone iodine] | 0.2 |
| C[N+]1(C)[C@@H]2C[C@@H](OC(=O)[C@H](CO)c3ccccc3)C[C@H]1[C@@H]1O[C@@H]12 [Methscopolamine] | 0.61 |
| CN[C@@H]1[C@@H](O)[C@@H](O[C@@H]2[C@@H](O)[C@H](O[C@H]3O[C@H]([C@@H](C)O)[C@@H](O)[C@H](O)[C@H]3N)[C@@H](N)C[C@H]2N)OC[C@]1(C)O [Geneticin (G418 Sulfate)] | -0.18 |
| CC(C)N(CCC(C(N)=O)(c1ccccc1)c1ccccn1)C(C)C (stereo not given) [Disopyramide] | -1.21 |
| C[C@@H]1CC[C@H]2[C@@H](C)C(=O)O[C@@H]3O[C@@]4(C)CC[C@@H]1[C@]32OO4 [Artemisinin] | 0.61 |
| N#Cc1nn(-c2c(Cl)cc(C(F)(F)F)cc2Cl)c(N)c1[S+]([O-])C(F)(F)F (stereo not given) [Fipronil] | -0.36 |
| Cn1cc(C2=C(c3cn(C4CCN(Cc5ccccn5)CC4)c4ccccc34)C(=O)NC2=O)c2ccccc21 | 1.48 |
| CC(C)=CCOc1c2occc2cc2ccc(=O)oc12 [Imperatorin] | 0.23 |
| N[C@@H]1C[C@H]1c1ccccc1 [Tranylcypromine (2-PCPA) HCl] | -0.01 |
| CCCN1C[C@H](CSC)C[C@@H]2c3cccc4[nH]cc(c34)C[C@H]21 [Pergolide Mesylate] | -0.62 |
| CC[C@@]1(O)C(=O)OCc2c1cc1n(c2=O)Cc2cc3ccccc3nc2-1 [Camptothecin] | -0.45 |
| CN1[C@@H]2C[C@@H](OC(=O)[C@H](CO)c3ccccc3)C[C@H]1[C@@H]1O[C@@H]12 [Scopolamine HBr] | 0.09 |
| C[C@H]1O[C@H](O[C@H]2[C@H](O)[C@@H](O)[C@@H](O)[C@H](O)[C@@H]2O)[C@@H](N)C[C@@H]1NC(=N)C(=O)O [Kasugamycin hydrochloride] | -0.23 |
| NC(=O)CN1CCCC1=O [Piracetam] | -0.08 |
| CCC1=C[C@H]2CN3CCc4c([nH]c5ccccc45)[C@](C(=O)OC)(C2)[C@H]13 [Catharanthine] | 0.69 |
| CC(C)(O)C(Cl)(Cl)Cl [Chlorobutanol] | 0.13 |
| C=CC[C@]1(O)CC[C@H]2[C@@H]3CCC4=CC(=O)CCC4=C3C=C[C@@]21C [Altrenogest] | -1.52 |

| Compound | z-score of subpopulation abundance |
| --- | --- |
| NCC(O)c1ccc(O)cc1 (racemic) [(+,-)-Octopamine HCl] | 0.08 |
| CCOC(=O)Nc1ccc(NCc2ccc(F)cc2)cc1N [Retigabine 2HCl] | -0.66 |
| C[C@@H]1O[C@@H](O[C@H]2C[C@@H](O)[C@]3(CO)[C@H]4[C@H](O)C[C@]5(C)[C@@H](C6=CC(=O)OC6)CC[C@]5(O)[C@@H]4CC[C@]3(O)C2)[C@H](O)[C@H](O)[C@H]1O [Ouabain] | 0.18 |
| COc1ccc(C=O)cc1 [p-Anisaldehyde] | -0.66 |
| C=C(C)[C@H]1Cc2c(ccc3c2O[C@@H]2COc4cc(OC)c(OC)cc4[C@@H]2C3=O)O1 [Rotenone (Barbasco)] | -0.02 |
| CN1[C@@H]2CC[C@H]1C[C@@H](OC(=O)C(CO)c1ccccc1)C2 (stereo not given in full) [Atropine sulfate monohydrate] | 0.96 |
| CCN(C)C(=O)Oc1cccc([C@H](C)N(C)C)c1 [Rivastigmine Tartrate] | -0.19 |
| CC(NC(C)(C)C)C(=O)c1cccc(Cl)c1 (stereo not given) [Amfebutamone (Bupropion) HCl] | 0.11 |
| O=C(O[C@H]1C[C@H]2CC[C@@H](C1)[N+]21CCCC1)C(O)(c1ccccc1)c1ccccc1 [Trospium chloride] | -0.17 |
| CN1c2ccccc2C(NCCCCCCC(=O)O)c2ccc(Cl)cc2S1(=O)=O (stereo not given) [Tianeptine sodium] | -0.4 |
| CN(C)[C@@H]1C(=O)C(C(N)=O)=C(O)[C@@]2(O)C(=O)C3=C(O)c4c(O)cccc4[C@@](C)(O)[C@H]3[C@H](O)[C@@H]12 [Oxytetracycline Dihydrate] | 0.11 |
| C=CCN1C[C@H](C(=O)N(CCCN(C)C)C(=O)NCC)C[C@@H]2c3cccc4[nH]cc(c34)C[C@H]21 [Cabergoline] | 1.05 |
| COC(=O)C1=CCCN(C)C1 [Arecoline HBr] | -0.09 |
| CN1[C@@H]2CC[C@H]1C[C@@H](OC(=O)[C@H](CO)c1ccccc1)C2 [Hyoscyamine] | 0.23 |
| CCN(CC)CCOC(=O)C(O)(c1ccccc1)c1ccccc1 [Benactyzine hydrochloride] | 1.08 |
| CN(C)C(=O)Oc1ccc[n+](C)c1 [Pyridostigmine Bromide] | 0.29 |
| C=C[C@H]1CN2CC[C@H]1C[C@H]2[C@H](O)c1ccnc2ccccc12 [Cinchonidine] | 0.59 |
| CC(=O)OCC1=C(C(=O)O)N2C(=O)C(N)C2SC1 (stereo not given) [7-Aminocephalosporanic acid] | 0.52 |
| CN(C)[C@@H]1C(=O)C(C(N)=O)=C(O)[C@@]2(O)C(=O)C3=C(O)c4c(O)cccc4[C@@](C)(O)[C@H]3[C@H](O)[C@@H]12 [Oxytetracycline (Terramycin)] | 0.03 |
| CN(C)[C@@H]1C(=O)C(C(N)=O)=C(O)[C@@]2(O)C(=O)C3=C(O)c4c(O)cccc4[C@@](C)(O)[C@H]3C[C@@H]12 [Tetracycline HCl] | 0.13 |

— the supplement of paper PMC8975748
